The campaign covered roughly 5,500 compounds. About 2,000 (36%) were called active. Not shown: some 18% with an inconclusive outcome. Cut-off read from the data, not from the text of the source: active = normalized growth mostly below about 0.91 (no sharp cut-off); inconclusive = no clear call, values can overlap the other calls; inactive = mostly above about 0.92. This is one part of the list.
Assay: chemical genetic growth profiling, strain panel (AID 1159580);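 note: tested at 20 µM; growth read once vehicle control cultures reached saturation at 30 °C; 1 = growth at the plate median or of vehicle wells; lower values mean less growth of the strain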
Settings: growth OD

Measured: normalized growth

COc1cc2c(cc1OC)C1Cc3ccc(OC)c(OC)c3CN1CC2 (configuration not stated)
inactive: S. cerevisiae deletion strains, locus YJR066W, strain TOR1, active compounds read low 0.912 | S. cerevisiae deletion strains, locus YKL009W, strain mrt4, active compounds read low 0.988 | S. cerevisiae deletion strains, locus YKL068W, active compounds read low 0.999 | S. cerevisiae deletion strains, locus YKL085W, strain MDH1 (second series), active compounds read low 0.988 | S. cerevisiae deletion strains, locus YKL085W, strain MDH1, active compounds read low 0.988 | S. cerevisiae deletion strains, locus YKL160W, strain elf1, active compounds read low 1.01 | S. cerevisiae deletion strains, locus YKR001C, strain vps1, active compounds read low 1.01 | S. cerevisiae deletion strains, locus YKR026C, strain gcn3, active compounds read low 0.979 | S. cerevisiae deletion strains, locus YKR091W, strain srl3, active compounds read low 0.98 | S. cerevisiae deletion strains, locus YLL001W, strain dnm1, active compounds read low 0.99 | S. cerevisiae deletion strains, locus YLL026W, active compounds read low 0.989 | S. cerevisiae deletion strains, locus YLL041C, strain sdh2, active compounds read low 0.975 | S. cerevisiae deletion strains, locus YLR027C, strain aat2, active compounds read low 0.969 | S. cerevisiae deletion strains, locus YLR039C, strain RIC1, active compounds read low 0.979 | S. cerevisiae deletion strains, locus YLR058C, strain SHM2, active compounds read low 1.01 | S. cerevisiae deletion strains, locus YLR102C, strain apc9, active compounds read low 0.982 | S. cerevisiae deletion strains, locus YLR113W, strain HOG1, active compounds read low 0.978 | S. cerevisiae deletion strains, locus YLR221C, strain rsa3, active compounds read low 0.985 | S. cerevisiae deletion strains, locus YLR258W, strain gsy2, active compounds read low 0.977 | S. cerevisiae deletion strains, locus YLR262C, strain YPT6 (second series), active compounds read low 0.957 | S. cerevisiae deletion strains, locus YLR262C, strain YPT6, active compounds read low 0.918 | S. cerevisiae deletion strains, locus YLR268W, strain sec22, active compounds read low 0.962 | S. cerevisiae deletion strains, locus YLR320W, strain mms22, active compounds read low 0.982 | S. cerevisiae deletion strains, locus YLR330W, strain CHS5, active compounds read low 1.01 | S. cerevisiae deletion strains, locus YLR342W, strain FKS1 (second series), active compounds read low 0.957 | S. cerevisiae deletion strains, locus YLR342W, strain FKS1, active compounds read low 0.968 | S. cerevisiae deletion strains, locus YLR357W, strain rsc2, active compounds read low 0.994 | S. cerevisiae deletion strains, locus YLR370C, strain arc18, active compounds read low 0.971 | S. cerevisiae deletion strains, locus YLR371W, strain rom2, active compounds read low 1.01 | S. cerevisiae deletion strains, locus YLR384C, strain iki3, active compounds read low 0.988 | S. cerevisiae deletion strains, locus YLR418C, strain cdc73, active compounds read low 1.02 | S. cerevisiae deletion strains, locus YML016C, strain PPZ1, active compounds read low 0.988 | S. cerevisiae deletion strains, locus YML032C, strain rad52, active compounds read low 1.03 | S. cerevisiae deletion strains, locus YML120C, strain ndi1, active compounds read low 0.984 | S. cerevisiae deletion strains, locus YML124C, strain tub3, active compounds read low 0.987 | S. cerevisiae deletion strains, locus YMR058W, strain fet3, active compounds read low 0.984 | S. cerevisiae deletion strains, locus YMR078C, strain ctf18, active compounds read low 0.968 | S. cerevisiae deletion strains, locus YMR125W, strain sto1, active compounds read low 0.953 | S. cerevisiae deletion strains, locus YMR129W, active compounds read low 0.978 | S. cerevisiae deletion strains, locus YMR205C, strain PFK2, active compounds read low 0.987 | S. cerevisiae deletion strains, locus YMR223W, strain ubp8, active compounds read low 1.01 | S. cerevisiae deletion strains, locus YMR231W, strain pep5, active compounds read low 0.966 | S. cerevisiae deletion strains, locus YMR263W, strain SAP30, active compounds read low 1 | S. cerevisiae deletion strains, locus YMR307W, strain GAS1, active compounds read low 1 | S. cerevisiae deletion strains, locus YNL067W, strain RPL9B, active compounds read low 1.02 | S. cerevisiae deletion strains, locus YNL071W, strain lat1, active compounds read low 0.974 | S. cerevisiae deletion strains, locus YNL128W, strain TEP1, active compounds read low 0.983 | S. cerevisiae deletion strains, locus YNL153C, strain GIM3, active compounds read low 1.03 | S. cerevisiae deletion strains, locus YNL183C, strain NPR1, active compounds read low 0.93 | S. cerevisiae deletion strains, locus YNL209W, strain ssb2, active compounds read low 1.01 | S. cerevisiae deletion strains, locus YNL233W, strain BNI4, active compounds read low 1.02 | S. cerevisiae deletion strains, locus YNL248C, strain rpa49, active compounds read low 0.961 | S. cerevisiae deletion strains, locus YNL250W, strain rad50, active compounds read low 0.968 | S. cerevisiae deletion strains, locus YNL271C, strain bni1, active compounds read low 0.976 | S. cerevisiae deletion strains, locus YNL298W, strain CLA4, active compounds read low 0.991 | S. cerevisiae deletion strains, locus YNL307C, strain MCK1, active compounds read low 1 | S. cerevisiae deletion strains, locus YNL322C, strain KRE1 (second series), active compounds read low 0.948 | S. cerevisiae deletion strains, locus YNR049C, strain mso1, active compounds read low 0.967 | S. cerevisiae deletion strains, locus YNR052C, strain pop2, active compounds read low 0.993 | S. cerevisiae deletion strains, locus YOL012C, strain htz1 0.904 | S. cerevisiae deletion strains, locus YOL147C, strain pex11, active compounds read low 0.99 | S. cerevisiae deletion strains, locus YOR001W, strain rrp6, active compounds read low 0.957 | S. cerevisiae deletion strains, locus YOR061W, strain CKA2, active compounds read low 0.996 | S. cerevisiae deletion strains, locus YOR069W, strain VPS5, active compounds read low 0.984 | S. cerevisiae deletion strains, locus YOR070C, strain gyp1, active compounds read low 0.984 | S. cerevisiae deletion strains, locus YOR080W, strain dia2, active compounds read low 0.971 | S. cerevisiae deletion strains, locus YOR083W, strain WHI5, active compounds read low 1.01 | S. cerevisiae deletion strains, locus YOR106W, strain vam3, active compounds read low 0.987 | S. cerevisiae deletion strains, locus YOR136W, strain idh2, active compounds read low 0.975 | S. cerevisiae deletion strains, locus YOR144C, strain elg1, active compounds read low 0.989 | S. cerevisiae deletion strains, locus YOR184W, strain ser1, active compounds read low 0.917 | S. cerevisiae deletion strains, locus YOR231W, strain MKK1, active compounds read low 0.99 | S. cerevisiae deletion strains, locus YOR265W, strain rbl2, active compounds read low 0.961 | S. cerevisiae deletion strains, locus YOR270C, strain vph1, active compounds read low 0.94 | S. cerevisiae deletion strains, locus YOR290C, strain snf2, active compounds read low 0.994 | S. cerevisiae deletion strains, locus YOR316C, strain cot1, active compounds read low 0.99 | S. cerevisiae deletion strains, locus YPL051W, strain arl3, active compounds read low 0.997 | S. cerevisiae deletion strains, locus YPL078C, strain atp4, active compounds read low 0.981 | S. cerevisiae deletion strains, locus YPL106C, strain sse1, active compounds read low 1.02 | S. cerevisiae deletion strains, locus YPL240C, strain hsp82, active compounds read low 0.968 | S. cerevisiae deletion strains, locus YPL256C, strain CLN2, active compounds read low 1 | S. cerevisiae deletion strains, locus YPR119W, strain clb2, active compounds read low 0.994 | S. cerevisiae deletion strains, locus YPR141C, strain kar3, active compounds read low 0.982 | S. cerevisiae deletion strains, locus YPR163C, strain tif3, active compounds read low 0.989 | S. cerevisiae deletion strains, locus YPR167C, strain met16, active compounds read low 0.99 | S. cerevisiae deletion strains, strain wtn01, active compounds read low 0.968 | S. cerevisiae strains, strain wild type, active compounds read low 1.01

From PubChem BioAssay AID1159580 (chemical genetic matrix, 2015)
